From PubChem BioAssay
Values joined by “and” are separate entries in the source; they are usually repeats but may differ in a detail not shown here. Identical values can stand only once. For part of these data: Potency and affinity values are given separately. Active and inactive are the calls of the source. Rule as the data show it, unless noted: active = parasite load remaining mostly below about 12% (no sharp cut-off); inactive = mostly above about 10%.

Columns and labels:
[1] = liver-stage malaria parasite growth inhibition, primary screen, cell-based, HepG2, luciferase luminescence, HepG2 viability (AID 624349);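 also: 100% = mean of DMSO negative control wells on the same plate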; conditions: P. berghei liver stage in HepG2, luciferase luminescence, concentration not given here; parasite load remaining: stronger effect = lower value; viability: measured here: HepG2 viability without parasites
[2] = differential killing of epithelial or mesenchymal cells, primary screen, imaging, PC-3E GFP, TEM4-18 mCherry, co-culture (AID 1345086;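 active = compounds killing one labelled cell type while sparing the other, by normalised counts and ratio limits, not self-fluorescent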;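 as to all read-outs here: cells exposed to compound for 72 h before imaging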;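 as to red/green cell ratio (normalised): normalised mesenchymal count divided by normalised epithelial count so high means epithelial killing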); conditions: imaging cell counts, at 1 µM; for red/green cell ratio (normalised): actives lie on both sides, counts scaled to control wells, 1 = unselective
[3] = sensitizers of A549 cells to miR-34 induction, primary screen, imaging, A549 dox-inducible miR-34, nuclei and caspase counts (AID 1347080;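 active = compounds whose cell count with miR-34 switched on is under 0.7 times the count with it off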); conditions: A549 miR-34 inducible, Hoechst nuclei count, 48 h
[4] = hESC survival regulators, cell-based (AID 493140; call rule not given here;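 also: cells exposed to compounds for four days before counting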); conditions: human embryonic stem cell survival screen; stronger effect = higher value
[5] = polyglutamine-triggered caspase-3 activation inhibitors, cell-based (AID 1583); conditions: polyglutamine-induced caspase-3 activation, cell assay; stronger effect = higher value;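 tested at 10 µM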
[6] = suppressors of polyQ aggregation in yeast, 75Q-TubU reporter (AID 1593); conditions: Yeast 75Q polyglutamine aggregation reporter
[7] = rescue of polyQ-huntingtin neuronal dysfunction in worms, whole organism, C. elegans mechanosensory neurons, N-terminal huntingtin (AID 1599); conditions: touch response, stronger effect = higher value
[8] = inhibitors of mitochondrial cytochrome c release, biochemical, purified mitochondria (AID 1603); conditions: stronger effect = lower value;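 also: mouse liver mitochondria challenged with calcium chloride; signal normalized to the plate average as 100%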
[9] = inhibitors of polyQ protein aggregation (AID 1604); conditions: polyglutamine-induced protein aggregation inhibition assay; stronger effect = higher value; tested at 2.5 µM
[10] = enhancers of glutamate uptake in motor neurons, MN-1 cell line (AID 1612); conditions: MN-1 motor neuron cells, stronger effect = higher value;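 also: tested at 1 µM final; 0% = mean of DMSO vehicle wells on each plate; positive means more glutamate uptake than control and negative means less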
[11] = reducers of polyQ inclusions in PC12 cells, cell-based, NGF-treated PC12, GFPQ80 (AID 1614); conditions: PC12 NGF-treated GFP-polyQ80 inclusion reduction;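 also: lower means fewer inclusions and 0 means no inclusions at all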
[12] = suppressors of polyglutamine aggregation in yeast, 75Q-TubH (AID 1616); conditions: S. cerevisiae 75Q-TubH polyglutamine aggregation suppression; stronger effect = higher value
[13] = phospholipid biosynthesis inhibitors in animal cells, primary screen, cell-based, LOPAC library, screen 4 (AID 1347384; call rule not given here); conditions: phospholipid biosynthesis inhibition screen, at 10 µM
[14] = measured here: epithelial PC-3E GFP cell survival
[15] = measured here: mesenchymal TEM4-18 mCherry cell survival
[16] = stronger effect = lower value, cell number ratio, induced over uninduced
[17] = measured here: relative caspase fold change +Dox/-Dox
[18] = measured here: total cells with miR-34 induction, stronger effect = lower value
[19] = measured here: total cells without miR-34 induction

NC[C@H]1O[C@H](OC2[C@@H](N)C[C@@H](N)[C@H](O[C@H]3O[C@H](CO)[C@@H](O)[C@H](N)[C@H]3O)[C@H]2O)[C@H](O)[C@@H](O)[C@@H]1O (some centres not stated)
parasite load remaining [1]: 92.2% (inactive) and 70.3% (inactive)
viability [1]: 72.7% and 101%
red/green cell ratio (normalised) [2]: 1.25 (inactive)
normalised cell number [2, 14]: 0.64
normalised cell number [2, 15]: 0.8
fold change [3, 16]: 0.877 (inactive)
fold change [3, 17]: 2
cell count [3, 18]: 11500
cell count [3, 19]: 13200

CCN[C@@H]1C[C@H](N)[C@@H](O[C@H]2OC(CN)=CC[C@H]2N)[C@H](O)[C@H]1OC1OC[C@](C)(O)[C@H](NC)[C@H]1O (some centres not stated)
parasite load remaining [1]: 81% (inactive)
viability [1]: 99.2%
red/green cell ratio (normalised) [2]: 0.96 (inactive)
normalised cell number [2, 14]: 1.05
normalised cell number [2, 15]: 1
fold change [3, 16]: 0.763 (inactive)
fold change [3, 17]: 6.26
cell count [3, 18]: 8580
cell count [3, 19]: 11200

CC(=O)Nc1cc2ccccc2oc1=O
survival [4]: 3.5 (inactive)
parasite load remaining [1]: 90.5% (inactive)
viability [1]: 77.8%
red/green cell ratio (normalised) [2]: 0.74 (inactive)
normalised cell number [2, 14]: 1.29
normalised cell number [2, 15]: 0.95
fold change [3, 16]: 0.955 (inactive)
fold change [3, 17]: 0.792
cell count [3, 18]: 8640
cell count [3, 19]: 9040

COc1cc([C@@H]2c3cc4c(cc3C(OC3O[C@@H]5COC(C)O[C@H]5[C@H](O)[C@H]3O)C3COC(=O)[C@@H]32)OCO4)cc(OC)c1O (some centres not stated)
parasite load remaining [1]: 116% (inactive) and 63.3% (inactive)
viability [1]: 71.1% and 87.6%
red/green cell ratio (normalised) [2]: 0.85 (inactive)
normalised cell number [2, 14]: 0.36
normalised cell number [2, 15]: 0.31
fold change [3, 16]: 0.832 (inactive)
fold change [3, 17]: 1.86
cell count [3, 18]: 3220
cell count [3, 19]: 3870

CC(=O)OCC(=O)[C@@]1(OC(C)=O)[C@@H](C)CC2C3C[C@H](F)C4=CC(=O)C=C[C@]4(C)[C@@]3(F)[C@@H](O)C[C@@]21C (some centres not stated)
parasite load remaining [1]: 202% (inactive)
viability [1]: 105%
red/green cell ratio (normalised) [2]: 1.18 (inactive)
normalised cell number [2, 14]: 1.13
normalised cell number [2, 15]: 1.34
fold change [3, 16]: 0.928 (inactive)
fold change [3, 17]: 4.21
cell count [3, 18]: 7220
cell count [3, 19]: 7780

CC(CCC(=O)O)[C@H]1CCC2C3C(=O)C[C@@H]4CC(=O)CC[C@]4(C)C3CC(=O)[C@@]21C (some centres not stated)
parasite load remaining [1]: 50.2% (inactive)
viability [1]: 81.3%
red/green cell ratio (normalised) [2]: 1.13 (inactive)
normalised cell number [2, 14]: 0.93
normalised cell number [2, 15]: 1.05
fold change [3, 16]: 0.923 (inactive)
fold change [3, 17]: 1.77
cell count [3, 18]: 11900
cell count [3, 19]: 12900

O=C(O)C1=C(CSc2nnnn2CS(=O)(=O)O)CS[C@@H]2C(NC(=O)[C@H](O)c3ccccc3)C(=O)N12 (some centres not stated)
parasite load remaining [1]: 57.8% (inactive)
viability [1]: 103%
red/green cell ratio (normalised) [2]: 0.95 (inactive)
normalised cell number [2, 14]: 1.08
normalised cell number [2, 15]: 1.03
fold change [3, 16]: 0.834 (inactive)
fold change [3, 17]: 4.26
cell count [3, 18]: 10700
cell count [3, 19]: 12900

C[C@H]1O[C@@H](O[C@H]2[C@@H](O)C[C@H](O[C@H]3[C@@H](O)C[C@H](O[C@H]4CC[C@]5(C)C6CC[C@]7(C)[C@@H](C8=CC(=O)OC8)CC[C@]7(O)C6CC[C@@H]5C4)O[C@@H]3C)O[C@@H]2C)C[C@H](O)[C@@H]1O (some centres not stated)
parasite load remaining [1]: 0.925% (inactive) and 0.995% (inactive)
viability [1]: 37.2% and 52.3%
red/green cell ratio (normalised) [2]: 0.46 (inactive)
normalised cell number [2, 14]: 0.15
normalised cell number [2, 15]: 0.07
fold change [3, 16]: 0.424 (active)
fold change [3, 17]: 1.53
cell count [3, 18]: 190
cell count [3, 19]: 450

O=C1O[C@H](C(O)CO)C(O)=C1O (some centres not stated)
parasite load remaining [1]: 82.7% (inactive) and 21.4% (inactive)
viability [1]: 69.6% and 79.3%
red/green cell ratio (normalised) [2]: 1.21 (inactive)
normalised cell number [2, 14]: 1.04
normalised cell number [2, 15]: 1.26
fold change [3, 16]: 0.918 (inactive)
fold change [3, 17]: 4.48
cell count [3, 18]: 12000
cell count [3, 19]: 13100

CC1OC1P(=O)(O)O (configuration not stated)
inhibition [5]: -3.29%
score [6]: 1.42
rescue above control [7]: 16.3
cytochrome c release ratio [8]: 6.79
inhibition of aggregation [9]: 83.9%
glutamate uptake change [10]: -1.38%
inclusion score [11]: 2
aggregation suppression score [12]: 1.43
parasite load remaining [1]: 59.9% (inactive) and 33.6% (inactive)
viability [1]: 74.5% and 90.1%
red/green cell ratio (normalised) [2]: 1.09 (inactive)
normalised cell number [2, 14]: 1.06
normalised cell number [2, 15]: 1.16
outcome [13]: inactive

CC(=O)OCC(=O)[C@@]1(O)CCC2C3CCC4=CC(=O)CC[C@]4(C)[C@@]3(F)[C@@H](O)C[C@@]21C (some centres not stated)
parasite load remaining [1]: 127% (inactive) and 70.7% (inactive)
viability [1]: 75.9% and 93.9%
red/green cell ratio (normalised) [2]: 1.57 (inactive)
normalised cell number [2, 14]: 0.85
normalised cell number [2, 15]: 1.34
fold change [3, 16]: 0.879 (inactive)
fold change [3, 17]: 1.47
cell count [3, 18]: 6890
cell count [3, 19]: 7830

CCCCC/C=C/CCC(=O)N[C@H]1[C@H](Oc2c3cc4cc2Oc2ccc(cc2Cl)[C@@H](O[C@@H]2O[C@H](CO)[C@@H](O)[C@H](O)[C@H]2NC(C)=O)[C@@H]2NC(=O)[C@H](NC(=O)[C@@H]4NC(=O)[C@H]4NC(=O)C(Cc5ccc(c(Cl)c5)O3)NC(=O)[C@H](N)c3ccc(O)c(c3)Oc3cc(O)cc4c3)c3ccc(O)c(c3)-c3c(OC4O[C@H](CO)[C@@H](O)[C@H](O)[C@@H]4O)cc(O)cc3[C@@H](C(=O)O)NC2=O)O[C@H](CO)[C@@H](O)[C@@H]1O (some centres not stated)
parasite load remaining [1]: 146% (inactive)
viability [1]: 99.2%
red/green cell ratio (normalised) [2]: 1.02 (inactive)
normalised cell number [2, 14]: 0.94
normalised cell number [2, 15]: 0.96
fold change [3, 16]: 0.918 (inactive)
fold change [3, 17]: 5.67
cell count [3, 18]: 12100
cell count [3, 19]: 13200

COc1cc(NS(C)(=O)=O)ccc1Cc1c2ccccc2nc2ccccc12
parasite load remaining [1]: 41.6% (inactive)
viability [1]: 143%
red/green cell ratio (normalised) [2]: 0.96 (inactive)
normalised cell number [2, 14]: 0.32
normalised cell number [2, 15]: 0.31
fold change [3, 16]: 0.911 (inactive)
fold change [3, 17]: 3.12
cell count [3, 18]: 3640
cell count [3, 19]: 4000

CC(=O)S[C@@H]1CC2=CC(=O)CC[C@]2(C)[C@H]2CC[C@@]3(C)[C@@H](CC[C@@]34CCC(=O)O4)C12 (some centres not stated)
parasite load remaining [1]: 56.6% (inactive) and 46.1% (inactive)
viability [1]: 72.6% and 88.2%
red/green cell ratio (normalised) [2]: 1.24 (inactive)
normalised cell number [2, 14]: 1
normalised cell number [2, 15]: 1.25
fold change [3, 16]: 0.863 (inactive)
fold change [3, 17]: 2.19
cell count [3, 18]: 10200
cell count [3, 19]: 11900
